Screening data: PubChem, National Center for Advancing Translational Sciences (NCATS)
Most compounds without a hit are left out; they make up all but 3% or so of the library.
KAT2A inh: qHTS Assay for Inhibitors of GCN5L2. Histone acetyltransferase KAT2A (Homo sapiens), Q92830. GCN5L2 HAT assay, ThioGlo1 CoA-SH fluorescence. Potency, µM (titrated, usually from 58.9 µM), inactives show top-dose activity change, negative = inhibition, hits mostly inhibitors. 390,000 tested, 0.21% active. AID 504327, 2011; further: on the % scale 0 is the no-effect control and ±100 the full control effect
Target sequence (Q92830 whole entry, looked up): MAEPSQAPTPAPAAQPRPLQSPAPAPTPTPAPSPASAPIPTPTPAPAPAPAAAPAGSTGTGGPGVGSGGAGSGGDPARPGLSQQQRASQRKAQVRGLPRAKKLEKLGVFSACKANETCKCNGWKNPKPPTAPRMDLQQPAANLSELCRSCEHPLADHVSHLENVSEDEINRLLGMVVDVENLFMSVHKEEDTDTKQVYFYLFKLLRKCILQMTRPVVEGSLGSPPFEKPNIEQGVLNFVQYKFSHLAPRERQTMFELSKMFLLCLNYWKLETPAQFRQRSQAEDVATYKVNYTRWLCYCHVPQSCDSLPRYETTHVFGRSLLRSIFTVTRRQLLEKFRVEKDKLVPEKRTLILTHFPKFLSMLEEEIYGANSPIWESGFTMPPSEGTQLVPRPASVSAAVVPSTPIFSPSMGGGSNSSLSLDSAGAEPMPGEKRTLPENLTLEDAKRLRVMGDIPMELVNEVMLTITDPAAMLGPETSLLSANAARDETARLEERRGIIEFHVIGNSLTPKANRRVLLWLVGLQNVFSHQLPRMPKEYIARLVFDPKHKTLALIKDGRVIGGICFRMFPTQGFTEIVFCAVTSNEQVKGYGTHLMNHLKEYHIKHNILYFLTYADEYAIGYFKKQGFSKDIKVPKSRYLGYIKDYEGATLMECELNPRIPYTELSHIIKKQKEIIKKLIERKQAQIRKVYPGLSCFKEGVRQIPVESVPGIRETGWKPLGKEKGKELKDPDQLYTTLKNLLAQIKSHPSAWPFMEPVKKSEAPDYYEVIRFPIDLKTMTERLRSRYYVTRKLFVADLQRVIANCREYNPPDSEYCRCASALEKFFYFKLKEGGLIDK
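qHTS, 1536-well. 20nM enzyme, pH 7.5 HEPES/EDTA/Tween-20 buffer; 15 min compound preinc., RT. Start: 75uM H3(1-25), 70uM AcCoA, 50uM ThioGlo1. Read Ex340/Em540 at t=0 (autofluorescence flag) and t=20 min.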
PLK1 PBD block: qHTS for Inhibitors of PLK1-PDB (polo-like kinase 1 - polo-box domain): Primary Screen | Potency, µM, for inactives: max response, negative = inhibition, usual class: inhibitors | Plk1 PBD binding of FITC phosphopeptide, fluorescence polarization | 360,000 tested, 2.8% active | AID 720504, 2013; further: series mostly up to about 57 µM; on the % scale 0 is the no-effect control and ±100 the full control effect; nearly all actives have a fitted effect of over 65% in size
USP1 inh: Inhibitors of USP1/UAF1: Primary Screen; Ubiquitin carboxyl-terminal hydrolase 1 (Homo sapiens), O94782; recombinant USP1/UAF1, Ub-Rhodamine cleavage fluorescence; Potency, µM (top dose mostly 57.1 µM), inactives show at the top dose activity change, negative = inhibition, usual class: inhibitors; 390,000 tested, 0.23% active; further: on the % scale 0 is the no-effect control and ±100 the full control effect; nearly all actives have a fitted effect of over 60% in size
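USP1/UAF1 complex at 1 nM was preincubated with compound for 15 min at room temperature, then Ub-Rho substrate (150nM final) was added. Fluorescence (480/540 nm) was read kinetically, 6 reads every 60 seconds.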
VDR inhibitor: Inhibitors of the vitamin D receptor (VDR): qHTS; Vitamin D3 receptor (Homo sapiens), P11473; Potency, µM, inactives show max response, negative = inhibition, usual class: inhibitors; 400,000 tested, 0.93% active; VDR-SRC2-3 peptide fluorescence polarization, 2 h; further: on the % scale 0 is the no-effect control and ±100 the full control effect
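Fluorescence polarization assay of small-molecule disruption of VDR binding to coregulator peptide SRC2-3. Compounds and controls pin-transferred, then read after 2 h incubation at ambient room temperature.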
TSG101-PTAP inh: qHTS Assay for Iinhibitors of HIV-1 Budding by Blocking the Interaction of PTAP/TSG101 | Fluorescence polarization, FITC-PTAP peptide / Tsg101 binding | 340,000 tested, under 10 active | Potency, µM (titrated, usually from 115 µM), for inactives: top-dose activity change, negative = inhibition, most hits filed as inhibitors | AID 493005, 2010 | Tumor susceptibility gene 101 protein (Homo sapiens), Q99816; active means well fitted inhibition curve with a large enough effect in the main read-out, with a control signal flat, not every such curve was filed as active; inconclusive means small, poorly fitted or top-dose-only effect, or effect the other way, or a change in a side signal; inactive means no such curve, though single readings can be large or run the other way; further: % of control where 0% means no effect
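Fluorescence polarization binding of Tsg101 binding domain (10 uM final) to FITC-labeled PTAP peptide (50 nM final) in HEPES pH 7.5 buffer with NaCl, Tween 20, EDTA, TCEP. Compounds added before peptide; binding 20 min at RT.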
Active calls of the source: *; ? = inconclusive; nt = no result given. Unless noted, the call rests on the fitted dose curve; in most records, active means well fitted curve in the direction sought with a large enough effect; inconclusive means small, poorly fitted or top-dose-only effect, or another doubt; inactive means no such curve, though single readings can be large; an effect the other way counts as inactive or inconclusive. Potency means the concentration at half of the fitted maximal effect.

SMILES | KAT2A inh | PLK1 PBD block | USP1 inh | VDR inhibitor | TSG101-PTAP inh
O=C(Cc1ccccc1)NCc1ccc2c(c1)OCO2 | -5.7% | -9.3% | -16.9% | -3.1% | -1.7%
C=CCNc1nnc(SC2CC(=O)N(c3ccc(OCCC)cc3)C2=O)s1 (stereo unspecified) | -12.0% | 21.2µM* | -3.2% | -5.5% | -4.5%
C/C=C(\C)CN1CCN(c2ccccc2)CC1 | 31.6µM* | 3.6% | -5.9% | -6.5% | -5.9%
COc1ccc(C2CC(c3ccccc3)Oc3cc(OC)ccc32)cc1 (stereo unspecified) | nt | nt | nt | -1.0% | nt
CCOC(=O)c1c(C)oc2nc(C)nc(NCCCN3CCN(c4ccccc4OC)CC3)c12 | 6.6% | nt | 4.6% | 15.8% | nt
COc1cc(/C=N/NC(=O)c2cc(-c3cccc(OC(C)C)c3)nc3ccccc23)ccc1O | nt | -3.4% | -3.5% | -3.8% | -4.8%
Cc1noc(C)c1COC(=O)/C=C/c1ccc(Cl)cc1 | -9.1% | 11.9µM* | -12.0% | ? | -11.2%
Cn1nc(C(C)(C)C)c([N+](=O)[O-])c1C(=O)NCCO | -0.5% | 23.8µM* | -12.2% | ? | 0.5%
Cc1ccc2c(c1)-c1c(ssc1=S)C(C)(C)N2C(=O)CSc1nncn1C | -2.0% | -23.7% | 9.7% | -25.2% | -8.4%
COc1ccc(-c2cn3c(n2)sc2cc(C(=O)Nc4ccc(C)c(Cl)c4)ccc23)cc1 | -8.1% | nt | -19.9% | 3.5% | nt
O=C(Cc1ccccc1)Nc1sc2c(c1C(=O)Nc1ccccc1)CCCCC2 | -0.8% | nt | ? | ? | nt
O=C1/C(=C2\C(=O)N(Cc3ccc(F)cc3)c3ccccc32)SC(=S)N1CCS(=O)(=O)O | 1.2% | 21.2µM* | -27.6% | ? | -13.2%
N#CCC(=O)NN | -7.1% | nt | nt | 5.3% | nt
CCn1c(CC(=O)Nc2ccc(F)cc2)nnc1SCC(=O)N1CCOCC1 | -13.6% | 29.9µM* | -0.8% | 18.5% | 0.0%
COc1ccc(CC(N)c2csc(NC(=O)c3cc(C(C)(C)C)oc3C)n2)cc1 (stereo unspecified) | nt | 5.3% | nt | nt | nt
CCN1C(=NCc2cc(OC)c(OC)c(OC)c2)N[C@@H](c2cccc(C(F)(F)F)c2)C(C(=O)OC)=C1C | -3.2% | ? | ? | -5.0% | -4.2%
CCOC(=O)c1c(S(=O)(=O)NCCCc2ccco2)c(C)n(C)c1C | -0.8% | -13.1% | -20.1% | -3.9% | -6.3%
Cc1ccc(CNC(=O)c2ccc(COc3ccccc3)cc2)cc1 | -8.2% | -3.8% | -10.1% | -8.5% | 1.3%
O=C(Nc1cccc(F)c1)C1CC(=O)N(c2ccc(Br)cc2)C1 (stereo unspecified) | -20.7% | 29.9µM* | -18.4% | -20.2% | -0.1%
O=C(O)c1ccc(NC(CSCc2ccccc2F)C(=O)O)c([N+](=O)[O-])c1 (stereo unspecified) | -0.6% | -1.3% | -13.4% | -13.7% | -10.3%
Cn1c(-c2ccc(C=O)s2)nc2c3ccccc3c3ccccc3c21 | ? | 26.7µM* | -3.6% | 1.1% | ?
COc1ccc(C(=O)CN2C(=O)N(c3cc(C)cc(C)c3)S(=O)(=O)c3ccccc32)cc1 | -14.3% | nt | -7.5% | 4.2% | nt
CCc1ccc(S(=O)(=O)Nc2c(NC3CCCCC3)c3ccccc3oc2=O)cc1 | -26.3% | 3.5% | -18.4% | 6.6% | -7.2%
CC(=C\c1ccccc1)/C=C1/SC(=S)N(CCCC(=O)O)C1=O | 1.5% | ? | -20.5% | 79.4µM* | -8.0%
O=C(Cn1cc(C(F)(F)F)ccc1=O)Nc1ccc(N2CCOCC2)cc1 | -7.9% | -0.4% | -16.0% | -1.8% | -3.5%
SMILES | KAT2A inh | PLK1 PBD block | USP1 inh | VDR inhibitor | TSG101-PTAP inh
Cn1cc([N+](=O)[O-])c(C(=O)Nc2sc3c(c2C#N)CCC3)n1 | -9.6% | -2.2% | -6.3% | -8.6% | 1.1%
COCCn1c(SCc2ccccc2F)nc2c([nH]c3ccccc32)c1=O | -6.8% | nt | -31.1% | 1.5% | nt
CCc1ccccc1NC(=O)CCCn1c(=O)c2cccn2c2ccccc21 | -13.4% | nt | -9.7% | 1.7% | nt
Cn1c(=O)n(-c2cccc(Cl)c2)c(=O)c2sc3ccccc3c21 | -6.4% | nt | -29.0% | -14.8% | nt
COc1cccc(/C=N/Nc2ccnc(=O)[nH]2)c1O | -2.0% | 1.4% | -6.7% | -9.7% | 1.4%
CCc1nc2ccc(C(=O)NC3CCC(C)CC3)cc2nc1CC (stereo unspecified) | -3.4% | 29.9µM* | -15.6% | -25.1% | -5.5%
COc1ccc(NC(=O)N(C)C[C@H]2Oc3ccc(NC(=O)CCN4CCOCC4)cc3C(=O)N([C@@H](C)CO)C[C@H]2C)cc1 | 0.9% | -15.3% | 5.01µM* | -4.6% | -0.5%
Cc1cccc(N2NC(=O)/C(=C/c3ccc(-c4ccc(Cl)c(C(=O)O)c4)o3)C2=O)c1 | -24.6% | 16.8µM* | -22.5% | ? | -0.3%
Cc1cc(-c2ccc(N=Nc3ccc4c(S(=O)(=O)O)cc(S(=O)(=O)O)c(N)c4c3O)c(C)c2)ccc1N=Nc1ccc2c(S(=O)(=O)O)cc(S(=O)(=O)O)c(N)c2c1O | 3.16µM* | nt | nt | ? | nt
COc1cccc(OCc2nnc(SCc3cc(=O)[nH]c4ccccc34)o2)c1 | -5.3% | 23.8µM* | -15.2% | -13.8% | -2.0%
CCN(CC)C(=O)N1CCc2ccccc21 | -7.5% | 29.9µM* | -7.4% | -20.0% | -5.6%
CSc1nc(-c2ccccc2)c(C#N)c(=O)[nH]1 | -5.9% | 26.7µM* | -21.0% | -23.8% | -5.6%
CC1=NOC(=O)/C1=C/c1ccc(-c2ccc(Cl)cc2)o1 | -16.3% | nt | nt | nt | nt
Clc1ccc(-c2csc(=Nc3ccccc3)n2Cc2ccc3c(c2)OCO3)cc1 | -3.5% | nt | -8.7% | 1.8% | nt
Cc1nnc(NC(=O)c2nc(SCc3ccccc3F)ncc2Cl)s1 | -16.9% | nt | -22.8% | 5.5% | nt
Cc1ccc(NS(=O)(=O)c2ccc(-n3cccn3)cc2)c(Cl)c1 | nt | -0.5% | -24.0% | nt | nt
Cc1cccc(N2CCN(C(=O)Cc3cn(C)c4ccccc34)CC2)c1C | -2.5% | 11.9µM* | -19.1% | 20µM* | -8.7%
CCOC(=O)c1cnc2ccc(C)cc2c1Sc1ccccc1C(=O)OC | ? | 26.7µM* | ? | -13.5% | -2.1%
NS(=O)(=O)c1cccc(Nc2nc3ccccc3nc2NS(=O)(=O)c2ccc(Cl)cc2)c1 | -22.8% | 16.8µM* | -19.0% | 12.6% | -6.0%
CCOc1ccc(NC(=O)c2c(NCc3cccnc3)sc3c2CCC(C)C3)cc1 (stereo unspecified) | -18.0% | nt | ? | ? | nt
COc1ccc(N(C(C)C(=O)NC2CCCCCC2)S(C)(=O)=O)cc1 (stereo unspecified) | -4.3% | -26.2% | 0.8% | -12.0% | 0.8%
Cc1cc(OCc2ccc(C(=O)n3cccn3)o2)ccc1Cl | -5.0% | 23.8µM* | -17.2% | -7.9% | -1.0%
CCCc1nnc(SCC(=O)Nc2cccc(C(F)(F)F)c2)o1 | 2.7% | -7.4% | -1.9% | -6.1% | 3.2%
